# Article PMC4242493, “Sequence specificity incompletely defines the genome-wide occupancy of Myc”
# Whole data set: some 33,000 sequences, median “normalized occupancy” near 0.075, cut for the highest 2% near 0.095. The entries come from a sample that favours the highest values as a whole.
# Target: MaxL homodimer (Homo sapiens, UniProt P61244 1-160)
# Experiment: universal protein-binding microarray (PBM); PBS-based mixture, 10 nM His-tagged protein dimer, 2% milk, 200 ng/uL BSA, 50 ng/uL salmon testes DNA, 0.02% TX-100; detection with Alexa 488 anti-His antibody;; high values mean tight binding
# Settings: protein: recombinant; tags: C-terminal His-tag (pET21a); chain copies: 2; dsDNA, one strand shown
# Summary of the method: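 His-tagged protein dimer at 10 nM was bound to Agilent 4 x 44 K 'all 10-mer' universal arrays and detected with 10 ng/μL fluorophore-conjugated anti-His antibody on a GenePix 4400A, giving an intensity per 8-mer. Binding occupancy normalises each intensity to the top-ranked one.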
# MaxL homodimer, sequence (P61244 whole entry): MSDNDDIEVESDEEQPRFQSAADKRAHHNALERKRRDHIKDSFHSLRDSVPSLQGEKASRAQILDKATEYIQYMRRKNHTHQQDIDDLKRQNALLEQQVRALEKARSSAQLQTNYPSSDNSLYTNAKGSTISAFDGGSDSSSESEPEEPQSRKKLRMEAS
row,Sequence,binding signal
1,CGTGCGTA,0.0916 normalized occupancy
2,AAAAGCTA,0.0755 normalized occupancy
3,TCAATAGA,0.0745 normalized occupancy
4,CGTTGAGC,0.0723 normalized occupancy
5,TGAGTTAA,0.078 normalized occupancy
6,AACGTGTG,0.108 normalized occupancy
7,ACACGCAA,0.087 normalized occupancy
8,ATGGCTCA,0.0798 normalized occupancy
9,ATCCGTGG,0.078 normalized occupancy
10,CAACACGC,0.0995 normalized occupancy
11,ATGTGGGG,0.0878 normalized occupancy
12,AATGAGTA,0.077 normalized occupancy
13,ACATGCGT,0.127 normalized occupancy
14,CATGAGGG,0.109 normalized occupancy
15,GCTCCCAC,0.075 normalized occupancy
16,ATATGATC,0.0857 normalized occupancy
17,CCACGTTC,0.0913 normalized occupancy
18,TGGGTCAA,0.0772 normalized occupancy
19,CCCTTATA,0.0809 normalized occupancy
20,TCACATAA,0.0812 normalized occupancy
21,ATCTCGTG,0.0991 normalized occupancy
22,AATTTTCT,0.0797 normalized occupancy
23,AGTTGGTC,0.0747 normalized occupancy
24,CATGCTCC,0.105 normalized occupancy
25,CCCCATGA,0.0895 normalized occupancy

row,Sequence,binding signal
1,TAAGTACA,0.0831 normalized occupancy
2,GCATGCCC,0.105 normalized occupancy
3,ACACGCCG,0.1 normalized occupancy
4,CACCCATC,0.0827 normalized occupancy
5,CAAATGTG,0.0879 normalized occupancy
6,CTCCAGTA,0.0743 normalized occupancy
7,AACACGCG,0.12 normalized occupancy
8,CATATGTA,0.0972 normalized occupancy
9,ACCACGGG,0.0834 normalized occupancy
10,CGCCCCCC,0.0791 normalized occupancy
11,AAACATGT,0.0983 normalized occupancy
12,ATCTAGTG,0.078 normalized occupancy
13,AGCACGAT,0.0857 normalized occupancy
14,CAAAATTG,0.0748 normalized occupancy
15,CCGACTTA,0.0735 normalized occupancy
16,CGTTATGA,0.0829 normalized occupancy
17,GCGCACGC,0.0964 normalized occupancy
18,GAGTGATA,0.0802 normalized occupancy
19,CACCCATA,0.0892 normalized occupancy
20,GCCACCCC,0.0827 normalized occupancy
21,GATGCATC,0.0787 normalized occupancy
22,AGTGGTCG,0.0719 normalized occupancy
23,CCACGTCG,0.086 normalized occupancy
24,CAGTGATG,0.0746 normalized occupancy
25,AGCACACA,0.0906 normalized occupancy

row,Sequence,binding signal
1,AACGCTGC,0.0786 normalized occupancy
2,ACGTATTA,0.0818 normalized occupancy
3,CGGACGCA,0.0735 normalized occupancy
4,ATCCACGA,0.0905 normalized occupancy
5,ACACATCT,0.0851 normalized occupancy
6,ACATTTGA,0.0788 normalized occupancy
7,CAAACCGA,0.0737 normalized occupancy
8,ACTTTGTC,0.0738 normalized occupancy
9,GAGACCCA,0.0745 normalized occupancy
10,CACTTCGC,0.0739 normalized occupancy
11,AGGCATTG,0.0775 normalized occupancy
12,ACGTGTGG,0.104 normalized occupancy
13,AGGCACGC,0.0914 normalized occupancy
14,AATGTACG,0.0761 normalized occupancy
15,CACGTAGG,0.0797 normalized occupancy
16,GCGCGTGA,0.106 normalized occupancy
17,AGATGCCG,0.0739 normalized occupancy
18,CTGGTTAC,0.0749 normalized occupancy
19,AACGACTG,0.0722 normalized occupancy
20,CCACGGAC,0.0742 normalized occupancy
21,AGCTGACA,0.0754 normalized occupancy
22,GGGCGTTA,0.0774 normalized occupancy
23,CACGAGTG,0.0961 normalized occupancy
24,ACCTCATA,0.0788 normalized occupancy
25,CTAGCACA,0.0827 normalized occupancy

row,Sequence,binding signal
1,AGTATGTC,0.0803 normalized occupancy
2,GCACACGC,0.1 normalized occupancy
3,AACCACCA,0.0807 normalized occupancy
4,ATGCTCCA,0.0829 normalized occupancy
5,AGTCACGA,0.0912 normalized occupancy
6,AAAGTGAA,0.0782 normalized occupancy
7,ATGCGCAT,0.102 normalized occupancy
8,AAATTGCC,0.0721 normalized occupancy
9,ATGAGCGG,0.0799 normalized occupancy
10,GCGTGCCA,0.09 normalized occupancy
11,CTACCCCA,0.0788 normalized occupancy
12,ATGCTGGC,0.0864 normalized occupancy
13,ACATCACC,0.0798 normalized occupancy
14,ACAATAGA,0.0762 normalized occupancy
15,AGTTTTTG,0.0729 normalized occupancy
16,CATAGGCG,0.0751 normalized occupancy
17,ATCACATG,0.158 normalized occupancy
18,AACTAATT,0.0744 normalized occupancy
19,TACGTGAA,0.0794 normalized occupancy
20,GTGGAATA,0.0822 normalized occupancy
21,CTGCACGC,0.0997 normalized occupancy
22,CCACATGG,0.227 normalized occupancy
23,AATTCCGA,0.0729 normalized occupancy
24,GCGTGGAA,0.106 normalized occupancy
25,AGACATGC,0.102 normalized occupancy

row,Sequence,binding signal
1,CCCATGTA,0.0872 normalized occupancy
2,TGCATGAA,0.0821 normalized occupancy
3,CATGGGGA,0.1 normalized occupancy
4,AATGCGAC,0.0782 normalized occupancy
5,ATGTAGTG,0.0796 normalized occupancy
6,ACATATGC,0.0976 normalized occupancy
7,CAGCGCGC,0.0795 normalized occupancy
8,ACACCACG,0.0983 normalized occupancy
9,ACTCATAC,0.074 normalized occupancy
10,GCGCGTTA,0.0795 normalized occupancy
11,CGCGCTTC,0.0753 normalized occupancy
12,CACTTTGA,0.0776 normalized occupancy
13,AGGTGGAC,0.0775 normalized occupancy
14,ACGCGAAG,0.0765 normalized occupancy
15,CATTATTA,0.0832 normalized occupancy
16,CAGGTCAG,0.0752 normalized occupancy
17,CATGCCCC,0.0965 normalized occupancy
18,CTATGCCA,0.0777 normalized occupancy
19,AAGCCATC,0.0756 normalized occupancy
20,CAACGTCA,0.0743 normalized occupancy
21,ACATGCCT,0.0828 normalized occupancy
22,TCACGAGA,0.0875 normalized occupancy
23,ACACGACT,0.0807 normalized occupancy
24,GGAAGAGA,0.0767 normalized occupancy
25,ATTTACGC,0.0786 normalized occupancy

row,Sequence,binding signal
1,GCACGTTA,0.104 normalized occupancy
2,AAACGTTG,0.0765 normalized occupancy
3,CTGACTAA,0.0729 normalized occupancy
4,CGCGTGTC,0.115 normalized occupancy
5,AGGCGCGC,0.0762 normalized occupancy
6,AACATTTA,0.0795 normalized occupancy
7,AATTACGA,0.0775 normalized occupancy
8,AACCACAT,0.0973 normalized occupancy
9,CCCTAAAA,0.076 normalized occupancy
10,ACCATGCT,0.123 normalized occupancy
11,CGCATGTA,0.105 normalized occupancy
12,CCATTCTA,0.0759 normalized occupancy
13,GTTTCCTA,0.0787 normalized occupancy
14,GCTTACCA,0.0723 normalized occupancy
15,ACGTGCTC,0.108 normalized occupancy
16,GAGCACGC,0.094 normalized occupancy
17,ACCGTGGG,0.0732 normalized occupancy
18,GATGAGGC,0.0786 normalized occupancy
19,AATGTGGC,0.0898 normalized occupancy
20,CATCGTGC,0.0886 normalized occupancy
21,ACATGACC,0.0952 normalized occupancy
22,AAAAACCA,0.0806 normalized occupancy
23,CCCCATGC,0.107 normalized occupancy
24,ACCTCGAG,0.0843 normalized occupancy
25,CCCACGTC,0.0804 normalized occupancy

row,Sequence,binding signal
1,AATTAAAT,0.0748 normalized occupancy
2,GAATGGTA,0.08 normalized occupancy
3,ATCTGATG,0.0779 normalized occupancy
4,CTTTTTGA,0.0761 normalized occupancy
5,AGTTCTAA,0.0746 normalized occupancy
6,GACATGGC,0.0801 normalized occupancy
7,AGGTTTTA,0.0742 normalized occupancy
8,CAAATGAG,0.0793 normalized occupancy
9,ACGCCATG,0.102 normalized occupancy
10,CCATGATA,0.0845 normalized occupancy
11,AATGTTCC,0.0722 normalized occupancy
12,CACGCGTA,0.121 normalized occupancy
13,ACGGTGGC,0.079 normalized occupancy
14,GCGTTCAC,0.0758 normalized occupancy
15,GAAGTTAC,0.0721 normalized occupancy
16,AATGCTTA,0.0806 normalized occupancy
17,AGGCATGG,0.0974 normalized occupancy
18,CTGTGTGC,0.0783 normalized occupancy
19,ATGCATGC,0.126 normalized occupancy
20,ACCTAAAT,0.073 normalized occupancy
21,ATCTTTAC,0.0755 normalized occupancy
22,AATGTCAA,0.0742 normalized occupancy
23,AAACTATT,0.0745 normalized occupancy
24,GATGGACA,0.0742 normalized occupancy
